The values that follow come from PubChem BioAssay (Tox21).

A number with no mark means an inactive call. Inconclusive results are not listed. Activity calls are given as the source filed them. Unless noted, the call rests on the fitted dose curve; in most records, active means well fitted curve in the direction sought with a large enough effect in the repeat runs; inconclusive means weak or mixed curves; inactive means no such curve, though single readings can be large; an effect the other way counts as inactive or inconclusive.

The nature of experiment [1]: qHTS assay for small molecule agonists of the p53 signaling pathway (AID 651631; calls by dose curve; further: nearly all actives have a fitted effect of over 15% in size). In outline:
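HCT-116 cells carrying a beta-lactamase reporter under p53 response elements were dosed with compound for 16 h at 37 °C. LiveBLAzer B/G FRET substrate was then added for 2 h at room temperature, and fluorescence intensity was read to detect pathway agonism.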
On the technique in general: qHTS replaces the single test concentration by a dilution series.

A short description of experiment [2]: qHTS assay for small molecules that induce genotoxicity in human embryonic kidney cells expressing luciferase-tagged ATAD5 (AID 651632). Further: nearly all actives have a fitted effect of over 15% in size. In outline:
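Luminescent reporter readout, HEK293T ATAD5-luc line: 16 hr drug exposure (37C, 5% CO2) followed by Amplite, 30 min RT.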

A short description of experiment [3]: qHTS assay for small molecule agonists of the p53 signaling pathway - cell viability (AID 651633; calls by dose curve;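 further: p53RE-bla HCT reporter cells with a stable beta-lactamase p53 reporter; series mostly up to about 83 µM; nearly all actives have a fitted effect of over 30% in size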). In outline: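 p53RE-bla cells were treated with compound for 16 hours at 37 C. Cytotoxicity was then measured as CellTiter-Glo luminescence after 30 min at room temperature.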
Experiment [4] is described as follows: qHTS assay for small molecules that induce genotoxicity in human embryonic kidney cells expressing luciferase-tagged ATAD5 - cell viability (AID 651634; calls by dose curve; further: nearly all actives have a fitted effect of over 25% in size). A digest of the protocol:
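Viability read: CellTiter-Fluor fluorescence, 30 min at 37C. Cells: HEK293T, luciferase-tagged ATAD5. Exposure: 15.5 hr, 37C, 5% CO2, compound or DMSO vehicle.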

Experiment [5] is described as follows: qHTS assay for small molecule disruptors of the mitochondrial membrane potential - cell viability (AID 720634; calls by dose curve;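 further: human HepG2 liver cancer cells; series mostly up to about 83 µM; nearly all actives have a fitted effect of over 20% in size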). In outline: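 HepG2, 1 hr compound, 37 C. ATP luminescence via CellTiter-Glo, 30 min RT, same well as m-MPI.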
A short description of experiment [6]: qHTS assay for small molecule disruptors of the mitochondrial membrane potential (AID 720635). Further: potency means the concentration at half of the fitted maximal effect. A digest of the protocol:
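HepG2 cells exposed to compound 1 hr at 37C, then Mito-MPS dye 30 min. Ratio read of aggregate (540/590 nm) versus monomer (490/535 nm) fluorescence.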

The nature of experiment [7]: qHTS assay to test for compound auto fluorescence at 590 nm (red) in HepG2 cells (AID 720674). A digest of the protocol:
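Fluorescence at 590 nm emission following 540 nm excitation was recorded from HepG2 wells one hour after compound transfer, with DMSO-only wells as vehicle and Rose Bengal sodium equivalency as the scale.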

The nature of experiment [8]: qHTS assay to test for compound auto fluorescence at 535 nm (green) in HepG2 cells (AID 720675).
Experiment [9] is described as follows: qHTS assay to test for compound auto fluorescence at 460 nm (blue) in HEK293 cells (AID 720678). In outline: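 Blue-channel (Ex/Em 405/460 nm) intensity measured in HEK293 cultures after overnight compound exposure at 37C; signal expressed relative to triamterene. Cells plated 2,000 per well in 10% dialyzed FBS medium and allowed 4-5 hr to attach.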
The nature of experiment [10]: qHTS assay to test for compound auto fluorescence at 535 nm (green) in HEK293 cells (AID 720680).
Experiment [11] in a line: qHTS assay to test for compound auto fluorescence at 535 nm (green) in HEK293 cell free culture (AID 720682). A digest of the protocol:
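Green-label autofluorescence (485 nm excitation, 535 nm emission) measured on compound added to cell-free culture medium (DMEM, 10% FBS). Output is expressed relative to fluorescein.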

Experiment [12] can be described thus: qHTS assay to test for compound auto fluorescence at 590 nm (red) in HEK293 cell free culture (AID 720683). In outline: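 Cell-free wells of DMEM with 10% FBS received compound, and intrinsic fluorescence was read at excitation/emission 540/590 nm. Values expressed as equivalence to Rose Bengal sodium.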
Experiment [13] is described as follows: qHTS assay to test for compound auto fluorescence at 590 nm (red) in HepG2 cell free culture (AID 720684). A digest of the protocol: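 Compounds are added to culture medium (MEM, 10% FBS) lacking cells, then fluorescence is read at excitation 540 nm, emission 590 nm, with Rose Bengal sodium as the equivalency standard.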
A short description of experiment [14]: qHTS assay to test for compound auto fluorescence at 460 nm (blue) in HepG2 cell free culture (AID 720685). A digest of the protocol: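 Compound (23 nL) or DMSO pinned into cell-free MEM with 10% FBS; blue fluorescence read at 405/460 nm excitation/emission, expressed as auto-fluorescence equivalency to triamterene.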
The nature of experiment [15]: qHTS assay to test for compound auto fluorescence at 535 nm (green) in HepG2 cell free culture (AID 720686).
A short description of experiment [16]: qHTS assay to test for compound auto fluorescence at 460 nm (blue) in HepG2 cells (AID 720687). A digest of the protocol:
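HepG2 cells in MEM with 10% FBS, attached overnight at 37 C, were exposed to compound or DMSO for 1 hr at 37 C, 5% CO2. Blue fluorescence was read at 405/460 nm, with triamterene as reference fluorophore.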

In experiment [17] the target is Glucocorticoid receptor (Homo sapiens) (UniProt P04150). Put plainly: qHTS assay to identify small molecule agonists of the glucocorticoid receptor (GR) signaling pathway (AID 720691; active means well fitted activation curve with a large enough effect in the signal ratio in the repeat runs, not every such curve was filed as active; the % refers to the signal ratio). A digest of the protocol:
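qHTS in GR-bla HeLa cells: 4 h settling at 37 C/5% CO2, 18 h compound incubation at 37 C, 2 h LiveBLAzer B/G FRET substrate at room temperature, fluorescence intensity measured.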

Experiment [18] has the same target. Put plainly: qHTS assay to identify small molecule antagonists of the glucocorticoid receptor (GR) signaling pathway (AID 720692; active means well fitted inhibition curve with a large enough effect in the signal ratio in the repeat runs, not every such curve was filed as active; the % refers to the signal ratio). A digest of the protocol: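 Inhibition of glucocorticoid signalling is measured in HeLa cells with a GRE-controlled beta-lactamase reporter; cells are co-treated with compound and 5 nM dexamethasone (final) for 18 h before FRET substrate readout.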

A short description of experiment [19]: qHTS assay to test for compound auto fluorescence at 590 nm (red) in HEK293 cells (AID 720679). In outline: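 Red-channel autofluorescence (Ex/Em 540/590 nm; Rose Bengal sodium reference) was measured after overnight 37C, 5% CO2 exposure of attached HEK293 cells, 2,000 per well in medium with 10% dialyzed FBS.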
Experiment [20] is described as follows: qHTS assay to test for compound auto fluorescence at 460 nm (blue) in HEK293 cell free culture (AID 720681). In outline: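 Compounds were added to cell-free DMEM with 10% FBS and fluorescence read directly. The blue channel used 405 nm excitation and 460 nm emission, with triamterene as the reference fluorophore.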

Chain of Glucocorticoid receptor (Homo sapiens) (P04150 whole entry, looked up): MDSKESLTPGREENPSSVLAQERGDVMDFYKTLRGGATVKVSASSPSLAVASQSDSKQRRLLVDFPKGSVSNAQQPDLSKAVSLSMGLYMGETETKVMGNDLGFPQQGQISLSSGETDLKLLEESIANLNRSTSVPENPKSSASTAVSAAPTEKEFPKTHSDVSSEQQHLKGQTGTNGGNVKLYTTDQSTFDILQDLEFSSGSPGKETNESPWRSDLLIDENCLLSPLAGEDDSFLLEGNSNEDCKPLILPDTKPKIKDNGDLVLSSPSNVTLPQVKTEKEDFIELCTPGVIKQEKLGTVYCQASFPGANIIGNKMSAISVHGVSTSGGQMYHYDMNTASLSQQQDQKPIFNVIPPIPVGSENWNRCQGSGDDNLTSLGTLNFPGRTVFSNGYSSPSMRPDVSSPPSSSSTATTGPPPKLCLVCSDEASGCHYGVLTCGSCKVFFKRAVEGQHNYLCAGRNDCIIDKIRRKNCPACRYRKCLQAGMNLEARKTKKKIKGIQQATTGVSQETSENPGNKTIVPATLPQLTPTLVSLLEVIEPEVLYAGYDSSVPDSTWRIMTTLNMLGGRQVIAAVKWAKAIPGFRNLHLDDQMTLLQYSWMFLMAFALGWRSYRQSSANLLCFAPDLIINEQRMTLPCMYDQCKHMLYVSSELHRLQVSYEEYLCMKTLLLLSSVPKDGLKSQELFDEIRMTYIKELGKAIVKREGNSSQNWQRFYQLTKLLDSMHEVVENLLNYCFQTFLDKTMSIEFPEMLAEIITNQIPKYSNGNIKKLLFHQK

Regarding `CCCCCC=CCC=CCCCCCCCC(=O)OCC`, the Potency entry in experiment [1], in [2], in [3], in experiment [4], in [5] and in [6] was “inactive” throughout. In addition, the Potency entry in experiment [9], in experiment [14], in experiment [16], in experiment [17] and in experiment [18] was “inactive” each time. Besides, the molecule was classed as inactive in [7], in [8], in experiment [10], in [11], in [12] and in experiment [13]. In addition, the outcome in [15] was inactive.
Regarding `CC(=O)Oc1ccc(C(=C2CCCCC2)c2ccc(OC(C)=O)cc2)cc1`, the Potency entry in experiment [1], in experiment [2], in experiment [3], in [4], in [5] and in experiment [6] was “inactive” each time. Besides, the Potency entry in [9], in experiment [20], in [14] and in [16] was “inactive” each time. For the same molecule, the call in experiment [7], in experiment [8], in experiment [19], in experiment [10], in experiment [11] and in [12] was inactive. Besides, the result in experiment [13] and in experiment [15] was inactive.
`O=C(Nc1ccc([N+](=O)[O-])cc1)Nc1ccc([N+](=O)[O-])cc1`: the Potency entry in experiment [1], in experiment [2], in experiment [3], in experiment [4], in experiment [5] and in experiment [9] was “inactive” in each case. The Potency result in experiment [20], in experiment [14] and in [16] was “inactive” in each case. Further, the Potency in experiment [6] is 422 nM (active). Besides, the outcome in experiment [7], in [8], in experiment [19], in experiment [10], in experiment [11] and in experiment [12] was inactive. Besides, the outcome in experiment [13] and in experiment [15] was inactive.
In the case of `Nc1nccs1`, the Potency result in experiment [1], in experiment [2], in experiment [3], in experiment [4], in [5] and in experiment [6] was “inactive” throughout. In addition, the Potency entry in experiment [9], in experiment [20], in [14], in experiment [16], in [17] and in experiment [18] was “inactive” in each case. The outcome in [7], in experiment [8], in experiment [10], in experiment [11], in experiment [13] and in experiment [15] was inactive.
Regarding `C[N+](C)(C)CCOC(N)=O`, the Potency entry in experiment [1], in experiment [2], in [3], in experiment [4], in [5] and in [6] was “inactive” throughout. Also, the Potency entry in [9], in experiment [20], in [14] and in [16] was “inactive” throughout. Besides, the outcome in experiment [7], in experiment [8], in experiment [19], in [11], in experiment [12] and in [13] was inactive. The call in experiment [15] was inactive.
For `CC(CCO)CCc1ccccc1` (stereo unspecified), the Potency result in [1], in [2], in experiment [3], in experiment [4], in experiment [5] and in experiment [6] was “inactive” in each case. Moreover, the Potency result in experiment [9], in experiment [20], in experiment [14], in experiment [16], in experiment [17] and in experiment [18] was “inactive” throughout. For the same molecule, the outcome in experiment [7], in experiment [8], in [10], in experiment [11], in experiment [12] and in experiment [13] was inactive. For the same molecule, the call in [15] was inactive.
`CC(=O)Nc1ccccc1C`: the Potency result in experiment [1], in [2], in experiment [3], in experiment [4], in [5] and in experiment [6] was “inactive” each time. Further, the Potency result in experiment [9], in experiment [20], in experiment [14], in experiment [16], in experiment [17] and in [18] was “inactive” throughout. Besides, the molecule was classed as inactive in experiment [7], in experiment [8], in [19], in [10], in [11] and in experiment [15].
